Source: the supplement of paper PMC8975748
Structures can show the parent of a compound that is named as a salt.

These compounds were tested on Saccharomyces cerevisiae BY4741 SeMeCo community (assay: z-score of subpopulation abundance vs DMSO median, subpopulation auxotrophic for HU; higher = larger share of this subpopulation than in DMSO controls). Conditions: 10 µM; 24 h; SM minimal medium; subpopulation (auxotrophy): HU.
Description: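 Fluorescent four-plasmid SeMeCo (self-establishing metabolically cooperating S. cerevisiae BY4741 community; plasmids pH-mRuby2, pL-mWasabi, pU-eCFP, pM-TagRFP657) was grown 24 h in minimal SM medium with each Selleck FDA-approved drug at 10 µM in 384-well plates. Cells were fixed and imaged by high-content confocal microscopy. For each auxotrophic subpopulation (and the prototroph), a z-score gives the deviation from the DMSO vehicle-control population median.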

| SMILES | z-score of subpopulation abundance |
| --- | --- |
| CC[C@H]1CN2CC[C@]3(C(=O)Nc4ccccc43)[C@@H]2C[C@@H]1/C(=C\OC)C(=O)OC [Rhynchophylline] | 0.35 |
| CN1[C@@H]2C[C@@H](OC(=O)[C@H](CO)c3ccccc3)C[C@H]1[C@@H]1O[C@@H]12 [Scopolamine HBr trihydrate] | -0.46 |
| COc1ccc(C=O)cc1 [p-Anisaldehyde] | -0.72 |
| C[N+](C)(C)CCCCCCCCCC[N+](C)(C)C [Decamethonium Bromide] | -0.06 |
| CCCCCCCCCCCCCCCC[n+]1ccccc1 [Cetylpyridinium Chloride] | 16.1 |
| O=[N+]([O-])C(Br)(CO)CO [Bronopol] | 0.4 |
| CC[C@@H](C(N)=O)N1CCCC1=O [Levetiracetam] | -0.75 |
| CCCN1C[C@H](CSC)C[C@@H]2c3cccc4[nH]cc(c34)C[C@H]21 [Pergolide Mesylate] | -0.93 |
| N#Cc1nn(-c2c(Cl)cc(C(F)(F)F)cc2Cl)c(N)c1[S+]([O-])C(F)(F)F (stereo not given) [Fipronil] | -0.37 |
| C[C@@H]1CC[C@H]2[C@@H](C)C(=O)O[C@@H]3O[C@@]4(C)CC[C@@H]1[C@]32OO4 [Artemisinin] | 0.58 |
| Nc1ccncc1 [4-Aminopyridine] | 0.52 |
| O=c1[nH]c2ccccc2n1CCCN1CCC(n2c(=O)[nH]c3cc(Cl)ccc32)CC1 [Domperidone] | 0.86 |
| C=CCN1C[C@H](C(=O)N(CCCN(C)C)C(=O)NCC)C[C@@H]2c3cccc4[nH]cc(c34)C[C@H]21 [Cabergoline] | 0.39 |
| Cc1cc(C(C#N)c2ccc(Cl)cc2)c(Cl)cc1NC(=O)c1cc(I)cc(I)c1O (stereo not given) [Closantel] | 0.25 |
| CC[C@@]1(O)C(=O)OCc2c1cc1n(c2=O)Cc2cc3ccccc3nc2-1 [Camptothecin] | -0.74 |
| C=C[C@H]1CN2CC[C@H]1C[C@H]2[C@H](O)c1ccnc2ccccc12 [Cinchonidine] | -0.45 |
| N[C@@H]1C[C@H]1c1ccccc1 [Tranylcypromine (2-PCPA) HCl] | 0.44 |
| CC(C)=CCOc1c2occc2cc2ccc(=O)oc12 [Imperatorin] | 0.85 |
| COc1ccc2[nH]cc(CCN)c2c1 [5-Methoxytryptamine] | 0.53 |
| CN[C@@H]1[C@@H](O)[C@@H](O[C@@H]2[C@@H](O)[C@H](O[C@H]3O[C@H](CN)CC[C@H]3N)[C@@H](N)C[C@H]2N)OC[C@]1(C)O.CN[C@@H]1[C@@H](O)[C@@H](O[C@@H]2[C@@H](O)[C@H](O[C@H]3O[C@H]([C@@H](C)N)CC[C@H]3N)[C@@H](N)C[C@H]2N)OC[C@]1(C)O.CN[C@@H]1[C@@H](O)[C@@H](O[C@@H]2[C@@H](O)[C@H](O[C@H]3O[C@H]([C@@H](C)NC)CC[C@H]3N)[C@@H](N)C[C@H]2N)OC[C@]1(C)O [Gentamicin Sulfate] | -0.53 |

| SMILES | z-score of subpopulation abundance |
| --- | --- |
| Cc1cc(O)ccc1Cl [Chlorocresol] | -1.07 |
| CC(=O)O[C@H]1C[C@@H]2CC[C@@H]3[C@H](CC[C@@]4(C)[C@H]3C[C@H]([N+]3(C)CCCCC3)[C@@H]4OC(C)=O)[C@@]2(C)C[C@@H]1[N+]1(C)CCCCC1 [Pancuronium dibromide] | -0.53 |
| C[C@H]1O[C@H](O[C@H]2[C@H](O)[C@@H](O)[C@@H](O)[C@H](O)[C@@H]2O)[C@@H](N)C[C@@H]1NC(=N)C(=O)O [Kasugamycin hydrochloride] | -0.33 |
| CN(C)[C@@H]1C(=O)C(C(N)=O)=C(O)[C@@]2(O)C(=O)C3=C(O)c4c(O)cccc4[C@@](C)(O)[C@H]3C[C@@H]12 [Tetracycline HCl] | -0.3 |
| CN[C@@H]1[C@@H](O)[C@@H](O[C@@H]2[C@@H](O)[C@H](O[C@H]3O[C@H]([C@@H](C)O)[C@@H](O)[C@H](O)[C@H]3N)[C@@H](N)C[C@H]2N)OC[C@]1(C)O [Geneticin (G418 Sulfate)] | -0.46 |
| CNC1CC(N)C(O)C(OC2OC(CO)C(O)C3OC4(OC(C(N)CO)C(O)C(O)C4O)OC23)C1O (stereo not given) [Hygromycin B] | -0.07 |
| CCOC(=O)Nc1ccc(NCc2ccc(F)cc2)cc1N [Retigabine] | -0.59 |
| CN1[C@@H]2CC[C@H]1C[C@@H](OC(=O)C(CO)c1ccccc1)C2 (stereo not given in full) [Atropine sulfate monohydrate] | 0.23 |
| CC(NC(C)(C)C)C(=O)c1cccc(Cl)c1 (stereo not given) [Amfebutamone (Bupropion) HCl] | -0.9 |
| CC[C@H]1[C@@H]2C[C@H]3[C@@H]4N(C)c5ccccc5[C@]45C[C@@H]([C@@H]2[C@H]5O)N3[C@@H]1O [Ajmaline] | -0.28 |
| CCC1=C[C@H]2CN3CCc4c([nH]c5ccccc45)[C@](C(=O)OC)(C2)[C@H]13 [Catharanthine] | -0.39 |
| CCN(C)C(=O)Oc1cccc([C@H](C)N(C)C)c1 [Rivastigmine Tartrate] | -0.86 |
| CN(C)C(=O)Oc1ccc[n+](C)c1 [Pyridostigmine Bromide] | 0.63 |
| CN(C)[C@@H]1C(=O)C(C(N)=O)=C(O)[C@@]2(O)C(=O)C3=C(O)c4c(O)cccc4[C@@](C)(O)[C@H]3[C@H](O)[C@@H]12 [Oxytetracycline (Terramycin)] | 0.99 |
| Oc1cccc2cccnc12 [8-Hydroxyquinoline] | -1.16 |
| COc1ccc(C(CN(C)C)C2(O)CCCCC2)cc1 (stereo not given) [Venlafaxine HCl] | -0.07 |
| COc1ccc(C(CN(C)C)C2(O)CCCCC2)cc1 (stereo not given) [Venlafaxine] | 0.4 |
| C=CC[C@]1(O)CC[C@H]2[C@@H]3CCC4=CC(=O)CCC4=C3C=C[C@@]21C [Altrenogest] | -1.33 |
| COc1cc2c(cc1OC)C1CC(=O)C(CC(C)C)CN1CC2 (stereo not given) [Tetrabenazine (Xenazine)] | -1.24 |
| COC(=O)C1=CCCN(C)C1 [Arecoline HBr] | 0.06 |
